# Shown are actives, neighbours in structure and some others; about 7.8% of the full set was active somewhere.
# Vaccinia Venus: vaccinia inhibition (Venus reporter) | Vaccinia virus Venus reporter expression, fluorescence | Potency, µM (titrated, usually from 36.5 µM), for inactives: top-dose activity change, negative = inhibition, usual class: inhibitors | hit rate 0.46% among 330,000 | AID 720580; calls by dose curve; tested in A549 cells; also: potency is read from the fitted curve at half-maximal effect; % is scaled to controls: 0 for no effect and ±100 for the full control effect; nearly all actives have a fitted effect of over 30% in size
# HCV inhibitor: inhibitors of hepatitis C virus infection. Huh7.5.1 HCVcc-Cre infection, luciferase reporter, 44 h. Potency, µM (highest dose often 41.8 µM), for inactives: at the top dose activity change, negative = inhibition, usual class: inhibitors. hit rate 3.4% among 340,000. AID 651820; also: potency is read from the fitted curve at half-maximal effect; % is scaled to controls: 0 for no effect and ±100 for the full control effect
#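 Infectious HCV cell culture screen: compound-treated cells (1,000/well, pre-plated 4 h) are infected with HCVcc-Cre at roughly 0.5 moi and grown 44 h. Infection is quantified by luciferase signal after 15 min substrate incubation at room temperature.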
# LASV entry inh: inhibitors of Lassa virus binding or cell entry | hit rate 1.2% among 300,000 | Lassa virus pseudotype entry inhibition, cell reporter | Potency, µM (top dose mostly 37.9 µM), inactives show at the highest dose activity change, negative = inhibition, usual class: inhibitors; calls by dose curve; tested in HEK293 cells; also: potency is read from the fitted curve at half-maximal effect; % is scaled to controls: 0 for no effect and ±100 for the full control effect; nearly all actives have a fitted effect of over 50% in size
# Vaccinia mCherry: vaccinia inhibition (mCherry reporter). AID 720579. Potency, µM (doses to about 36.5 µM), for inactives: at the highest dose activity change, negative = inhibition, usual class: inhibitors. Vaccinia virus mCherry reporter infection, fluorescence. hit rate 0.63% among 310,000; calls by dose curve; tested in A549 cells; also: potency is read from the fitted curve at half-maximal effect; % is scaled to controls: 0 for no effect and ±100 for the full control effect; nearly all actives have a fitted effect of over 35% in size
# MARV entry inh: inhibitors of Marburg virus binding or cell entry. Marburg virus pseudotyped entry inhibition, cell reporter. Potency, µM (highest dose often 37.8 µM), inactives show at the top dose activity change, negative = inhibition, usual class: inhibitors. hit rate 1.8% among 300,000; calls by dose curve; tested in HEK293 cells; also: potency is read from the fitted curve at half-maximal effect; % is scaled to controls: 0 for no effect and ±100 for the full control effect
# HCMV antiviral: blocks human cytomegalovirus replication; hit rate 4.5% among 410,000; HFF cells, HCMV-luciferase reporter, 72 h; hits give low values; activity change, negative = inhibition, % at 57.5 µM; in the data active = activity change below about -60%; inconclusive = no clear call, values can overlap the other calls; inactive = above about -39%; also: % is scaled to controls: 0 for no effect and ±100 for the full control effect
#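 Human foreskin fibroblasts infected with luciferase-reporter HCMV at MOI 1 PFU/cell, compounds at two doses. Luciferase measured 72 h post infection; normalized to buffer-only basal and Salinomycin (10uM) controls.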
# HCV inh confirm: HCV inhibition, cherry-pick confirmation | shares compounds with HCV inhibitor | HCVcc-Cre infectious virus cell assay, luciferase, inhibition | Potency, µM (highest dose often 41.8 µM), for the others: at the top dose activity, negative = inhibition, actives largely listed as inhibitors | hit rate 78% among 640 | AID 720575; also: potency is read from the fitted curve at half-maximal effect; nearly all actives have a fitted effect of over 80% in size
# HCV cytotox: host cell cytotoxicity counter-screen for HCV inhibitors | AID 720576 | Potency, µM (doses to about 41.8 µM), for inactives: at the highest dose activity change, negative = cytotoxicity, actives largely listed as inhibitors | shares compounds with HCV inhibitor | HCV host cell line cytotoxicity counterscreen | hit rate 22% among 640;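 also: potency is read from the fitted curve at half-maximal effect; 44 h compound exposure; % is scaled to controls: 0 for no effect and ±100 for the full control effect; nearly all actives have a fitted effect of over 55% in size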
# An asterisk follows results filed as active; i = inactive; ? = inconclusive; . = not tested or not shown; ! = repeats disagree; [ ] = another dose, or the depositor's remark. Unless noted, calls follow the shape of the dose curve; as a rule, active = well fitted curve in the direction sought with a large enough effect; inconclusive = small, poorly fitted or top-dose-only effect, or another doubt; inactive = no such curve, though single readings can be large; an effect the other way counts as inactive or inconclusive.
SMILES,Vaccinia Venus,HCV inhibitor,LASV entry inh,Vaccinia mCherry,MARV entry inh,HCMV antiviral,HCV inh confirm,HCV cytotox
COc1ccc(C(=O)NCCNc2nc3c(C)cccc3cc2C#N)cc1OC,.,?,.,.,.,1,18µM*,26%
NC(=S)NN=C1c2ccccc2-c2cc(Br)ccc21,?,?,-12%,?,?,-37,6.3µM*,-33%
CCOC(=O)c1c(C)[nH]c(C)c1S(=O)(=O)N1CCC(C(=O)Nc2ccc(OC)c(OC)c2)CC1,-1%,.,?,-10%,.,13,.,.
Cc1ccnc2ncccc12,-4%,.,.,-18%,.,.,.,.
Cc1cc(=O)n2[nH]c(-c3ccccc3)cc2n1,-12%,-4%,17%,i,4%[46.1 µM],11,.,.
CC[C@H](C)[C@@H](C(=O)NCCCCCCCCCCC(=O)N1CCN(C(=O)OC(C)(C)C)CC1)n1cc(CCCCN=C(NC(=O)OC(C)(C)C)NC(=O)OC(C)(C)C)nn1,.,15%,.,.,.,.,.,.
Cc1ccnc(NC(=O)c2ccc3c(c2)NC(=O)C(C)S3)c1 (stereo not drawn),.,-21%,.,.,.,5,.,.
CCOc1cc(C)c(C(C)C)cc1S(=O)(=O)n1ccnc1CC,-14%,.,-29%[46.1 µM],-9%,-20%[46.1 µM],-5,.,.
CCCCC(=O)Nc1ccc(NC(=O)c2ccc3c(c2)OCO3)cc1OC,.,2.5µM*,15%,.,3%,17,?,18%
COc1ccc2c(c1)sc(N)[n+]2Cc1cc(C)cc2cccnc12,?,8.9µM*,?,?,?,?,16µM*,?
CN(C)CCCCSC(=N)N,-6%,.,.,-4%,?,.,.,.
Cc1ccc(OCC(=O)NC(=S)Nc2cccc(NC(=O)c3ccccc3)c2)cc1,-13%,1%,-26%,i,?,29,.,.
CCc1ccc2[nH]c(=O)c(CN(Cc3ccccc3OC)Cc3nnnn3Cc3ccco3)cc2c1,28µM*,8.9µM*,?,.,?,5,25µM*,44%
CCOC(=O)c1c(C)[nH]c(C)c1S(=O)(=O)N1CCC(C(=O)NCc2ccc(F)cc2)CC1,-20%,.,-13%[46.1 µM],-11%,.,-6,.,.
c1ccc2c(c1)[nH]c1c(N3CCCC3)ncnc12,?,8.9µM*,-27%,.,?,?,7µM*,16µM*
O=C(CCn1ccc2cc(S(=O)(=O)N3CCCC3)ccc21)NCc1cccc(Br)c1,-9%,.,?,-11%,.,-11,.,.
CCCCCCCCN1[C@@H](CC(=O)OC)c2ccc(/C=C/C(=O)OC)cc2S1(=O)=O,-19%,.,.,-4%,.,.,.,.
COc1ccc([N+](=O)[O-])cc1NC(c1nnc(-c2ccccc2)o1)c1ccccc1F (stereo not drawn),-7%,.,-3%[46.1 µM],-16%,.,3,.,.
CCN1/C(=C/c2ccc3cc(C)cc(C)c3[n+]2CC)Sc2cc(C)ccc21,.,7.1µM*,.,.,.,-100*,7.9µM*,7.9µM*
COc1cc(CNc2nc(C)c(-c3ccn(C4Cc5ccccc5C4)n3)s2)cc2c1OCO2,-29%,.,.,-8%,.,.,.,.
Cn1c2ccccc2c(=O)c2ccc(C#Cc3ccc(N)cc3)cc21,?,6.3µM*,.,?,.,?,22µM*,41%
Cc1[nH]nc2c1-c1nc3ccccc3nc1C(C)(C)C2,.,5.6µM*,?,.,?,-74*,7.9µM*,?
CO[C@H]1[C@H](NC(=O)c2ccsc2)c2ccccc2C12CCN(Cc1ccc3c(c1)OCO3)CC2,-8%,.,.,-18%,.,.,.,.
CCCCCCC#C[C@@H]1C=C[C@H](OC(=O)OCC)[C@@H](COC(=O)OCC)O1,.,.,.,.,-12%[14.2 µM],.,.,.
Cc1cccc(Cn2c(NCCO)nc3c2c(=O)n(C)c(=O)n3C)c1,?,1.8µM*,-29%,?,?,-75*,4µM*,2.5µM*
SMILES,Vaccinia Venus,HCV inhibitor,LASV entry inh,Vaccinia mCherry,MARV entry inh,HCMV antiviral,HCV inh confirm,HCV cytotox
COc1ccc(C(=O)NCC(=O)N/N=C/c2ccco2)cc1OC,5%,-5%,4%[46.1 µM],-8%,-21%[46.1 µM],13,.,.
CCC(C)NC(=O)C1CCC(=O)N(c2cc(OC)c(OC)c(OC)c2)C1c1ccc(OC)cc1 (stereo not drawn),-4%,14%,-4%,-5%,44%,60,.,.
CCCCCNC(=O)c1cn(CC)c2cc(N3CCN(C)CC3)c(F)cc2c1=O,?,?,-25%,?,?,6,14µM*,-28%
O=C(Nc1ccc([N+](=O)[O-])cc1)Nc1ccc(OC(F)F)c(Cl)c1,8.9µM*,?,15µM*,?,?,-101*,7µM*,8.9µM*
Cc1ccc(C(=O)c2c(N)c(-c3nc(-c4ccc5c(c4)OCO5)cs3)c3ccccn23)cc1C,5%,.,-11%[46.1 µM],1%,15%[46.1 µM],-2,.,.
CC(=O)c1cccc(NC(=O)C(C)OC(=O)c2ccc(S(C)(=O)=O)c([N+](=O)[O-])c2)c1 (stereo not drawn),-17%,.,.,-8%,.,.,.,.
COc1ccc(S(=O)(=O)Nc2cccc(-c3ccc(N4CCCCCC4)nn3)c2)c(OC)c1,-16%,3.5µM*,-29%[46.1 µM],-21%,.,-23,20µM*,-15%
COc1ccc(CC(=O)Nc2cc(S(=O)(=O)N3CCOCC3)ccc2N2CCCC2)cc1OC,-10%,8%,28%[46.1 µM],-13%,-4%[46.1 µM],-15,.,.
CCOC(=O)N1CCC(NC(=O)CCc2c(C)nc3c(c(C)nn3C(C)(C)C)c2C)CC1,.,5.6µM*,?,.,?,-73*,13µM*,?
COCCOC(=O)C1=C(C)NC(SCC(=O)NC(C)(C)C)=C(C#N)C1c1ccco1 (stereo not drawn),-16%,-10%,-28%,18%,8%,-32,.,.
O=c1c2ccccc2nc(/C=C/c2cccc([N+](=O)[O-])c2)n1CCO,-18%,?,?,-10%,?,?,.,.
CC1=C(C)/C(=N/OC(=O)c2cccc([N+](=O)[O-])c2)C=CC1=O,.,7.1µM*,-18%,.,?,.,31µM*,31µM*
O=C(Nc1ccc(NC(=O)c2ccco2)c(Cl)c1)c1ccccc1,?,-30%,.,i,.,18,.,.
Nc1ccc(/C=C/c2ccc3cccnc3c2)cc1,-4%,.,.,17%,.,.,.,.
CCOc1nc(-c2ccccc2O)nc2ccccc12,0%,?,2%,-8%,3%,4,6.3µM*,0.89µM*
Cc1sc(NC(=O)Cc2ccc3c(c2)OCO3)nc1-c1ccc2c(c1)CCN2C(=O)c1ccc(F)cc1,-15%,1.3µM*,?,i,?,-35,7.9µM*,-21%
CC(=O)Nc1ccc(NC2=C(Cl)C(=O)c3ccccc3C2=O)cc1,?,3.2µM*,?,?,?,-101*,25µM*,22µM*

# High-throughput results (PubChem)
